Cruzain inh Det – qHTS Assay for Promiscuous and Specific Inhibitors of Cruzain (with detergent); actives 0.43% (n = 200,000); AID 1478, 2009; Potency, µM, actives largely listed as inhibitors; purified cruzain, Z-FR-AMC fluorescence, 0.01% Triton; note: nearly all actives have a fitted effect of over 40% in size
Target sequence (P25779 123-467 limits assumed): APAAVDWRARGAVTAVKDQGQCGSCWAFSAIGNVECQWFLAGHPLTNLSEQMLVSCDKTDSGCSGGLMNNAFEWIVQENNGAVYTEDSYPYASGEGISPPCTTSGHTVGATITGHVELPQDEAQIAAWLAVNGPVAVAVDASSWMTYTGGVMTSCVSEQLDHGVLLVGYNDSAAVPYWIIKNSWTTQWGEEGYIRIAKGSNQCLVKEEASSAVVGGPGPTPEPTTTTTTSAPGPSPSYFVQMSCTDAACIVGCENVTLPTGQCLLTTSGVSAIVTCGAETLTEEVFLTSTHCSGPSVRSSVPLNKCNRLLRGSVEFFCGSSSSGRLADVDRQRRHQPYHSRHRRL
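Z-FR-AMC hydrolysis (2 uM substrate) by cruzain (1.5 nM) monitored kinetically at ex 360/em 450 nm after 15 min room-temperature compound exposure; 0.01% Triton X-100, pH 5.5, 5 mM DTT.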
Cruzain inh noDet – qHTS Assay for Promiscuous and Specific Inhibitors of Cruzain (without detergent); Cruzipain (Trypanosoma cruzi), P25779; purified cruzain, Z-FR-AMC fluorescence, no detergent; Potency, µM, usual class: inhibitors; actives 2.3% (n = 200,000); note: nearly all actives have a fitted effect of over 40% in size
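Purified cruzain at 1.5 nM, pre-incubated 15 min with compound at room temperature in 100 mM sodium acetate pH 5.5, 5 mM DTT, 0.00005% Triton X-100. Reaction started with 2 uM Z-FR-AMC; AMC fluorescence increase over 60 s gives rate.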
Hits are given with their value. Sampled rows, rich in hits. Any-hit rate of the full collection: about 2.6%. Calls come from the whole dose curve; as a rule, active = well fitted curve in the direction sought with a large enough effect; inconclusive = small, poorly fitted or top-dose-only effect, or another doubt; inactive = no such curve, though single readings can be large; an effect the other way counts as inactive or inconclusive.

For Cc1ccc(OCC(=O)NC(=S)Nc2ccc3c4c(cccc24)CC3)cc1 the results were Cruzain inh Det inactive and Cruzain inh noDet inconclusive.
`Cc1ccc(NC(=O)Cn2nc(-c3ccccc3)nc(Cc3ccccc3)c2=O)cc1` gave Cruzain inh Det inactive and Cruzain inh noDet inactive.
For Cc1cnc(CNc2ncncc2-c2c(C)noc2C)cn1 the results were Cruzain inh Det inactive and Cruzain inh noDet inactive.
For Cc1ccc(C(=O)Nc2nc(-c3cc(Cl)sc3Cl)cs2)cc1 the results were Cruzain inh Det inactive and Cruzain inh noDet inconclusive.
`Cc1c(O)c(CN2CCCC2)cc2c3c(c(=O)oc12)CCC3` gave Cruzain inh Det inactive and Cruzain inh noDet inconclusive.
COc1ccc(-c2oc3ncn4nc(COc5ccc(C)cc5)nc4c3c2-c2ccc(OC)cc2)cc1 was read as Cruzain inh Det inactive and Cruzain inh noDet inactive.
`C[Se]CCC(N)C(=O)O` (stereo unspecified) gave Cruzain inh Det inactive and Cruzain inh noDet inactive.
Screening COc1ccc(-c2nc3cnc(N4CCNCC4)nc3n(C)c2=O)cc1 returned Cruzain inh Det inactive and Cruzain inh noDet inactive.
`Cc1c(O)nc(SCC(=O)Nc2ccc3c4c(cccc24)CC3)n(-c2ccccc2)c1=O` gave Cruzain inh Det inactive and Cruzain inh noDet inconclusive.
Cc1cc(Cl)ccc1OCC(=O)Nn1c(C)ccc1C was read as Cruzain inh Det inactive and Cruzain inh noDet 2.5µM.
Screening C=CCC(Nc1ccc(OC)cc1)(C(=O)OCC)c1ccccc1 (stereo unspecified) returned Cruzain inh Det inactive and Cruzain inh noDet inactive.
Cc1ccc(C(C)C)c(OCCSc2nc(-c3cccs3)nc3cc(=O)[nH]n23)c1 was read as Cruzain inh Det inactive and Cruzain inh noDet 7.9µM.
`Cc1ccccc1-c1nc(-c2ccc(NC(=O)c3cccs3)cc2)no1` gave Cruzain inh Det inactive and Cruzain inh noDet inconclusive.
For CCCCc1ccc(N=N/C(C(=O)Nc2ccc(NC(C)=O)cc2OC)=C(/C)O)cc1 the results were Cruzain inh Det 10µM and Cruzain inh noDet inactive.
`CC1=N/C(=C\c2ccc([N+](=O)[O-])cc2)C(=O)N1c1ccc(Cl)cc1` gave Cruzain inh Det inactive and Cruzain inh noDet 16µM.
`Cc1cccc(-n2ccnc2SCC(=O)Nc2nnc(C)s2)c1` gave Cruzain inh Det inactive and Cruzain inh noDet inactive.
Cc1ccc(C)c(OCCn2c(C3CC(=O)N(Cc4ccc(F)cc4)C3)nc3ccccc32)c1 (stereo unspecified) was read as Cruzain inh Det inactive and Cruzain inh noDet inactive.
CSc1ccc(Cl)c(C(=O)OCC(=O)NCc2ccco2)c1 was read as Cruzain inh Det inactive and Cruzain inh noDet inactive.
`CCC(CC)c1nn2c(=O)cc(COc3ccc(NC(=O)c4cccc(Cl)c4)cc3)nc2s1` gave Cruzain inh Det inactive and Cruzain inh noDet inactive.
Screening CC(C)c1nc2ccc(C(=O)NCCCN3CCN(c4ccccc4)CC3)cc2o1 returned Cruzain inh Det inactive and Cruzain inh noDet inactive.
For CCOC(=O)c1cccc(NC(=O)C2CCCN(S(=O)(=O)c3cc(Br)cc4c3N(C(=O)CC)CC4)C2)c1 (stereo unspecified) the results were Cruzain inh Det inactive and Cruzain inh noDet inactive.
Screening O=C(Cn1c(=O)n(Cc2nc(-c3ccccc3)no2)c(=O)c2cc3c(cc21)OCO3)Nc1cccc(C(F)(F)F)c1 returned Cruzain inh Det inactive and Cruzain inh noDet 5.01µM.
Screening Cc1ccc(S(=O)(=O)NCC(Nc2cccc(Cl)c2)c2ccccc2)cc1 (stereo unspecified) returned Cruzain inh Det inactive and Cruzain inh noDet inactive.
`Cc1ccc(O)c(C=Nc2ccc3[nH]ncc3c2)c1` gave Cruzain inh Det inconclusive and Cruzain inh noDet inactive.
`COc1ccc(CC(=O)Nc2cc(-c3cn4cccnc4n3)ccc2OC)cc1` gave Cruzain inh Det inactive and Cruzain inh noDet inactive.
`O=C(Nc1ccc(O)c(-c2nc3ccccc3s2)c1)C1=COCCO1` gave Cruzain inh Det inactive and Cruzain inh noDet inactive.
`O=C(CSc1ncc2c(n1)-c1cc(Cl)ccc1N(Cc1ccccc1)S2(=O)=O)NCCc1ccccc1` gave Cruzain inh Det inactive and Cruzain inh noDet inactive.
`O=C(CCC(=O)c1ccc(F)cc1)Nc1ccccc1Cl` gave Cruzain inh Det inactive and Cruzain inh noDet inactive.
For CN(Cc1ccccc1)S(=O)(=O)c1ccc(NC(=S)NC(=O)C2CCCC2)cc1 the results were Cruzain inh Det inactive and Cruzain inh noDet 2.5µM.
Screening CCCNC(=O)CSc1cn(CC(=O)N2CCCCCC2)c2ccccc12 returned Cruzain inh Det inactive and Cruzain inh noDet inactive.
For Nc1cc(OC(=O)c2ccco2)nn1S(=O)(=O)c1ccc(F)cc1 the results were Cruzain inh Det 25µM and Cruzain inh noDet 20µM.
`COc1cc(-c2nc(-c3ccc4c(c3)-c3ccccc3S4(=O)=O)c(-c3ccccc3)[nH]2)cc(OC)c1OC` gave Cruzain inh Det inactive and Cruzain inh noDet inactive.
CCOC(=O)c1c(NC(=O)C(C)N2CCN(S(=O)(=O)c3cccs3)CC2)sc2c1CCC(C)C2 (stereo unspecified) was read as Cruzain inh Det inactive and Cruzain inh noDet 7.94µM.
CCCOC(=O)c1ccc(-c2ccc(C=O)o2)cc1 was read as Cruzain inh Det inactive and Cruzain inh noDet inactive.
For CCC(=O)OC1=C(C(C)=O)N(Cc2ccccc2)S(=O)(=O)c2ccccc21 the results were Cruzain inh Det inactive and Cruzain inh noDet inactive.
Screening O=C(Nc1ncc(Cc2ccc(C(F)(F)F)cc2)s1)c1ccc(-c2cccc([N+](=O)[O-])c2)o1 returned Cruzain inh Det inactive and Cruzain inh noDet 13µM.
Screening COc1cc(C2C(=O)N(C3CCCCC3)CC(=O)N2CCC2=CCCCC2)ccc1OC(C)C (stereo unspecified) returned Cruzain inh Det inactive and Cruzain inh noDet inactive.
`Cc1ccc(/C(C#N)=C/c2cccc([N+](=O)[O-])c2)cc1` gave Cruzain inh Det inactive and Cruzain inh noDet inactive.
For COc1cccc(-c2nc(-c3ccc4c(c3)-c3ccccc3S4(=O)=O)c(-c3ccccc3)[nH]2)c1OC the results were Cruzain inh Det inactive and Cruzain inh noDet 13µM.
For O=C1OC(c2ccco2)=N/C1=C\c1ccc(-c2cccc(C(F)(F)F)c2)o1 the results were Cruzain inh Det inactive and Cruzain inh noDet 13µM.
O=C(CN1CCN(CCN2C(=O)c3cccc4cccc(c34)C2=O)CC1)c1ccc(F)cc1 was read as Cruzain inh Det inactive and Cruzain inh noDet inconclusive.
COC(=O)c1c(NC(=O)C2SC(=NC3CCCCC3)C(C(N)=O)=C2N)sc2c1CCCC2 (stereo unspecified) was read as Cruzain inh Det inactive and Cruzain inh noDet 7.9µM.
Screening Cc1ccc(NC(=O)c2nc(S(C)(=O)=O)ncc2N(Cc2ccco2)Cc2ccccc2F)c(C)c1 returned Cruzain inh Det inactive and Cruzain inh noDet inactive.
Cc1cccc(S(=O)(=O)c2c(N)n(/N=C/c3ccco3)c3nc4ccccc4nc23)c1 was read as Cruzain inh Det inactive and Cruzain inh noDet inactive.
For CN1CCN(c2ccccc2NC(=O)c2ccc(-c3ccc(Cl)cc3Cl)o2)CC1 the results were Cruzain inh Det inactive and Cruzain inh noDet inactive.
Screening CN(C)S(=O)(=O)c1cccc(NC(=O)COC(=O)c2cc(-c3cccc(Br)c3)nc3ccccc23)c1 returned Cruzain inh Det inactive and Cruzain inh noDet 10µM.
`O=C(CSc1nc2ccccc2s1)N1c2ccccc2Sc2ccccc21` gave Cruzain inh Det inactive and Cruzain inh noDet 16µM.
CCOc1ccc(CN2C(=O)c3ccccc3Sc3ccc(C(=O)NCc4ccco4)cc32)cc1 was read as Cruzain inh Det inactive and Cruzain inh noDet 31.6µM.
For CC(C)c1ccc(Nc2cc(C(=O)NC3CCCCC3)c3ccccc3n2)cc1 the results were Cruzain inh Det inactive and Cruzain inh noDet inactive.

Screening results (PubChem)
